SARS PLP yeast – SARS-CoV PLP inhibition in yeast | S. cerevisiae expressing SARS-CoV PLpro, growth rescue | hit rate 0.19% among 330,000 | AID 485353 | Potency, µM (series often up to 32.9 µM), for inactives: at the top dose activity, positive = growth rescue, usual class: activators; calls by dose curve; note: potency is the fitted concentration of half-maximal effect; 0% is about no effect; nearly all actives have a fitted effect of over 55% in size
Pf growth 96h – P. falciparum growth inhibition at 96 hour, primary screen for plastid delayed-death inhibitors | hit rate 6.9% among 320,000 | P. falciparum luciferase reporter growth, 96 h | Potency, µM (top dose mostly 28.7 µM), for the others: at the top dose activity change, negative = inhibition, most hits filed as inhibitors; note: potency is the fitted concentration of half-maximal effect; % is set by controls: 0 for no effect and ±100 for the full control effect
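Compounds incubated with erythrocytes infected by luciferase-expressing P. falciparum (2% hematocrit, 0.05% parasitemia final) for 96 hours, 37 C in 5% CO2. Growth inhibition scored as decreased luciferase luminescence.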
Shiga toxin inh – blocks Shiga toxin action in Vero cells | inhibition, % at 38.7 µM | hit rate 9.2% among 290,000 | Vero cells, Shiga toxin protein synthesis inhibition reporter; in the data active = inhibition mostly above about 28%, no sharp cut-off; inactive = mostly below about 43%; note: 0% is about no effect
Pf growth 48h – P. falciparum growth inhibition at 48 hours (one generation). P. falciparum luciferase growth in erythrocytes, 48 h. hit rate 5.9% among 310,000. Potency, µM (doses to about 28.7 µM), for the others: top-dose activity change, negative = inhibition, hits mostly inhibitors; note: potency is the fitted concentration of half-maximal effect; % is set by controls: 0 for no effect and ±100 for the full control effect
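Growth was read as firefly luciferase luminescence after a 48 h, 37 C, 5% CO2 exposure of compounds to reporter-bearing P. falciparum cultures (0.1% parasitemia, 2% hematocrit final) in Albumax-supplemented RPMI 1640.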
NS1 function inh – blocks influenza NS1 protein function; Potency, µM (titrated, usually from 46.1 µM), without a hit: top-dose activity, positive = more growth; hit rate 0.4% among 270,000; AID 2326; calls by dose curve; note: potency is the fitted concentration of half-maximal effect; actives are rising curves; nearly all actives have a fitted effect of over 50% in size
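Recovery from NS1-induced slow growth read by OD600 in budding yeast switched to galactose assay medium (pH 6.0, -URA) at 1:100 dilution. Compound 23 nl per well; the matching strain lacking NS1 serves as control.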
CHX counter – counter-screen hit for Shiga toxin inhibitors, cycloheximide; cell reporter, cycloheximide protein synthesis inhibition counterscreen; max response, %; hit rate 12% among 300,000; AID 2314; in the data active = max response mostly above about 13%, no sharp cut-off; inactive = mostly below about 14%; note: read at 38.3 µM for the half of the compounds with a filed dose; 0% is about no effect
Starred values were filed as active, the others as inactive; i = inactive; ? = inconclusive; nt = no result given; [ ] = dose if it differs, or a comment. Most compounds without a hit are left out; they make up all but 21% or so of the library. Unless noted, calls come from the whole dose curve; as a rule, active = well fitted inhibition curve with a large enough effect; inconclusive = small, poorly fitted or top-dose-only effect, or another doubt; inactive = no such curve, though single readings can be large or run the other way.

SMILES	SARS PLP yeast	Pf growth 96h	Shiga toxin inh	Pf growth 48h	NS1 function inh	CHX counter
CCC1CCCCN1CCCNC(=O)C1CCN(Cc2nc(-c3ccc(Cl)cc3)oc2C)CC1 (stereo unspecified)	15.7%	-10.8%	-5.4	5.22µM*	3.6%	-1.4
CCSc1nnc(NC(=O)NC2CCCCC2)s1	-0.6%	?	48.9*	198.3%	nt	35.7*
CC1CN(CC(=O)Nc2ccc([N+](=O)[O-])cc2Br)CC(C)O1 (stereo unspecified)	1.8%	1.2%	-10.7	-9.5%	nt	-4.3
CCOC(=O)[C@H]1[C@H]2COc3ccc(Br)cc3[C@@H]2N2C(=O)c3cc(Br)ccc3NC(=O)[C@@]12C	-9.5%	8.28µM*	nt	?	nt	nt
O=C(Nc1ccnn1C1CCN(C(=O)c2cnsn2)CC1)c1cccc(F)c1	-2.4%	?	15.7	-5.1%	3.0%	18.4*
Cc1nc2ccccc2c(=O)n1-c1ccccc1C(F)(F)F	-2.2%	?	-24.0	?	0.0%	-4.5
Cc1cccn2c(=O)c3cc(C(=O)NCC4CCCO4)c(=N)n(C4CCCCC4)c3nc12 (stereo unspecified)	0.1%	1.31µM*	-12.0	?	-2.2%	-4.5
CCCCc1ccc(NC(=S)Nc2cccnc2)cc1	-8.8%	22.9%	2.5	15.4%	-3.8%	9.2
Cc1cccc(NC(=O)c2cccnc2)c1	9.7%	-9.6%	13.2	73.7%	-18.7%	8.8
O=C(Nn1c(-c2ccccc2)nc2ccccc2c1=O)c1cccs1	-2.3%	-22.3%	7.0	13.8%	-2.0%	3.5
CCn1ncc(Br)c1C(=O)Nc1ccc(C(=O)OC(C)C)cc1	-30.6%	nt	42.4	?	-23.7%	26.9*
CCCOc1ccccc1NC(=O)Nc1ccccc1Cl	1.1%	8.28µM*	3.2	12.6%[5.75 µM]	nt	-1.4
COc1ccc(-c2[nH]ncc2CN2CCC(OCc3cccnc3)CC2)c(F)c1	0.3%	130.0%	-8.3	16.5%	0.9%	-1.5
Cc1ccc(-c2nn(-c3cc(Cl)ccc3[N+](=O)[O-])c(=O)c3ccccc23)cc1C	2.9%	?	-4.1	5.22µM*	26.4%	-1.5
COc1cccc(C(=O)Cn2c(NCCO)nc3ccccc32)c1	2.4%	?	18.6	-15.6%	8.0%[9.22 µM]	-4.3
CCc1nnc(NC(=O)c2cc(C)oc2C)s1	29.6%	-15.1%	-21.0	-3.5%	1.1%	-0.8
CC(=O)OCC(=O)[C@@]1(O)CCC2C3CCC4=CC(=O)CC[C@]4(C)C3=CC[C@@]21C (stereo partly specified)	nt	-29.4%	nt	5.0%	nt	nt
Oc1ccccc1C1=Nc2nc3ccccc3n2C(c2ccccc2)C1 (stereo unspecified)	-14.2%	i	84.4*	?	11.6%	49.2*
N=C1SCC(=O)N1c1nc(-c2ccccc2)cs1	-3.2%	367.9%	40.6	33.6%	-12.4%	21.0*
COc1cc(NC(=O)COc2cc(O)c3c(c2)OC(C)(C)CC3=O)cc(OC)c1OC	1.4%	4.15µM*	-3.0	?	-4.3%	-3.1
O=C(CSc1nnc(CNC(=O)c2cccc(C(F)(F)F)c2)o1)NC1CCCCC1	-5.0%	-23.0%	-0.2	15.2%	15.3%	-0.4
Cc1ccc2c(c1)sc(=NC(=O)C1CC1)n2C	-4.2%	113.1%	88.8*	9.4%	-5.0%	44.7*
Cc1cc(NC(=O)CSc2nnc(-c3ccc([N+](=O)[O-])cc3)o2)no1	2.5%	21.8%	6.2	?	-9.7%	-1.6
CC(OC(=O)CCN1C(=O)c2cccc([N+](=O)[O-])c2C1=O)C(=O)Nc1cc(Cl)cc(Cl)c1 (stereo unspecified)	-0.7%	5.1%	-11.1	-3.6%	-4.7%	-1.3
c1ccc(-n2nc3c(ccc4cnnc43)[nH]2)cc1	-21.5%	-7.7%	83.3*	52.1%	-51.0%	43.5*
SMILES	SARS PLP yeast	Pf growth 96h	Shiga toxin inh	Pf growth 48h	NS1 function inh	CHX counter
Fc1cccc(-c2cc3nc4c(c(NCc5ccco5)n3n2)CCCC4)c1	-39.0%	-24.3%	87.2*	-32.6%	-95.0%	38.5*
COc1ccc(OC)c(S(=O)(=O)Nc2ccc(Oc3ccccc3)cc2)c1	4.8%	0.0%	-14.9	-2.9%	-8.0%	-1.4
Cc1ccc(C2=C/C(=C/c3cccs3)C(=O)O2)cc1	-23.0%	?	24.8	35.5%	6.1%	21.8*
c1ccc(-c2nc(C3CCCCC3)c3ccccc3n2)cc1	-1.2%	138.3%	nt	21.9%	nt	nt
Cn1c(/N=C/c2ccc3c(c2)OCO3)nc2ccccc21	6.1%	-15.2%	-2.7	1.5%	9.3%	-1.4
COc1cc(C)c(NC(=O)COc2ccc3c(c2)OCO3)cc1C	-1.4%	2.5%	48.9*	34.9%	-14.1%	19.6*
CCCCCOC(=O)CSc1nnc(-c2ccccc2)c(=O)[nH]1	5.2%	?	-8.1	?	?	-4.0
CC(C)c1ccc(-c2csc(NC(=O)c3cccs3)c2C(=O)O)cc1	1.0%	44.5%	34.3*	1.8%	nt	15.0
O=C(COC(=O)c1cccnc1Cl)Nc1ccc2c(c1)OCO2	-0.6%	-9.2%	97.1*	90.2%	nt	31.6*
Cc1c(Cl)cccc1NC(=S)NCCc1ccc(Cl)cc1	-3.7%	?	48.3	?	-102.5%	23.9
S=C(Nc1ccccc1)N1CCOCCOCCN(C(=S)Nc2ccccc2)CCOCCOCC1	-0.2%	?	-3.0	?	0.0%	-2.2
COc1cc(/C=C2\CCc3c2nc2ccccc2c3C(=O)O)cc(OC)c1OC	0.6%	225.1%	17.1	139.5%	3.1%	5.2
Cc1ccc(S(=O)(=O)N[C@@H](C)C(=O)N2CCC(C(=O)N3CCC[C@H]3C(=O)O)CC2)cc1	-1.1%	nt	-12.8	-6.8%	8.4%	-6.1
CCC(C)NC(=O)c1ccc2c(c1)S(=O)(=O)c1ccccc1C2=O (stereo unspecified)	-0.2%	-20.6%	14.3*	18.9%	27.4%	32.1*
Cc1sc2nc(CSCC(=O)Nc3ccccc3C#N)[nH]c(=O)c2c1C	9.1%	5.22µM*	-6.7	-8.1%	20.2%	-1.2
Cc1c(C)n(CCN(C)C)c2ccc(C(=O)OCCN(C)C)cc12	?	45.0%	10.9	?	-10.8%	0.7
CNC(=S)N1CCC(c2nc3ccccc3s2)CC1	-0.5%	2.3%	45.5	83.8%	-2.2%	28.0*
Nn1c(SCc2ccccc2)nc2c(cnn2-c2ccccc2)c1=O	-1.1%	-0.2%	75.9*	31.2%	-8.0%	23.3*
COc1cccc(C(=O)NCC2(c3ccccc3)CCCC2)c1OC	0.4%	?	33.3	?	-34.0%	1.0
Cc1ccc(C(C)C)cc1OCCCCN1CCCC1	-15.6%	20.7%	-6.2	?	4.5%	-3.0
Cc1ccc(C(=O)NN=C2CCCCCC2)s1	-5.4%	-22.5%	58.8*	1.7%	4.8%	46.8*
CSc1ncccc1C(=O)OCC(=O)Nc1ccc2c(c1)CCC2	-5.8%	12.4%	nt	-7.5%	nt	nt
COc1ccc(/C=N/NC(=O)CCc2nc3ccccc3[nH]2)cc1	4.6%	-11.7%	21.4	14.5%	-4.9%	-2.3
C/C(N)=C(/C#N)C(=O)CSc1nnc(Nc2c(C)cccc2C)s1	20.4%	11.7µM*	39.6	?	?	-1.4
CC(=O)N1CCc2cc(C(=O)CN3CCN(c4ccccn4)CC3)ccc21	-1.3%	-12.7%	76.7*	49.8%	4.1%	36.6*
C/C(=N\NC(=O)c1cccc(Cl)c1)c1cccc(NC(=O)C(C)C)c1	-22.6%	?	46.1*	-9.7%	-14.9%	30.4*
Cc1nnc(SCC(=O)c2cc(C)n(-c3ccc4c(c3)OCO4)c2C)s1	-5.0%	-13.3%[5.75 µM]	35.8*	?	-35.4%	18.0*

Screens deposited in PubChem BioAssay by National Center for Advancing Translational Sciences (NCATS).
